This is one part of a sample in which hits are shown more often than they occur.
Pf Dd2 growth – inhibitors of Plasmodium falciparum Dd2 growth; 120,000 compounds, 4.3% hits; Potency, µM (doses to about 28.9 µM), inactives show at the top dose activity, negative = inhibition, actives largely listed as inhibitors; P. falciparum Dd2 growth, SYBR Green, 72 h; AID 1347417; active means well fitted inhibition curve with a large enough effect;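 further: plate controls were DMSO vehicle for no effect and reference drug for full effect; nearly all actives have a fitted effect of over 65% in size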
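Infected erythrocytes (Dd2, 0.3% parasitemia, 2.5% hematocrit final) are added to compound in RPMI-1640/Albumax II medium, grown 72 h at 37C in low oxygen, then lysed with saponin/Triton-X containing SYBR Green and read by fluorescence.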
* = called active by the depositor; i = inactive; ! = repeats disagree; [ ] = another dose, or the depositor's remark. Potency means the concentration at half of the fitted maximal effect.

SMILES	Pf Dd2 growth
OC(COc1ccccc1-c1ccncc1)CN1CCOCC1 (stereo not given)	-12.2%
CC1=C[C@@H](CNC(=O)CC(C)(C)CC(=O)O)[C@H](C(C)C)C[C@H]1Cc1nc2ccc(F)cc2[nH]1	i
CC(C)(C)c1ccc(C(=O)N(Cc2ccc(F)cc2)Cc2ccco2)cc1	-13.9%
CCN(CC)CCCNC(=O)Cn1c(-c2cccs2)cc2cc(Cl)ccc21	11.2µM*
O=C(Cn1cc(S(=O)(=O)Cc2ccccc2F)c2ccccc21)Nc1ccc(F)c(Cl)c1	i
CN1CC[C@H]2CN(C(=O)c3cnn(C)c3)C[C@@]2(C(=O)O)C1	4.6%
O=C1CCCN1CCC1CCN(Cc2cccc(OCC(O)CN3CCOCC3)c2)CC1 (stereo not given)	-2.8%
O=C(NCc1ccccc1Cl)[C@@H]1CNC[C@H]1COc1cccnc1	-7.0%
Cc1cn2nc(C(=O)Nc3ccc4c(c3)OCCO4)cc2c(N2CCSCC2)n1	i
Cn1ccnc1-c1ccc(N2CCC(C(O)Cc3ccccc3)CC2)nn1 (stereo not given)	-18.9%
CC(C)CNC(=O)N1C[C@@H](Oc2ccccc2)C[C@@H]1C(=O)N1CCOCC1	1.8%
CC(C)c1nc2c(c(-c3ccc(O)cc3)n1)CCN(Cc1cccc3ccccc13)CC2	3.16µM*
COc1ccc(NC(=O)O[C@@H]2CO[C@H]3[C@@H]2OC[C@@H]3Nc2nccc(-c3cccc(C#N)c3)n2)cc1	-19.7%
O=C(Nc1ccc(F)cc1)c1cc(-c2ccc[nH]2)n[nH]1	i
CCOc1ccc(-c2cn3c(n2)sc2cc(C(=O)NCCc4ccc(OC)c(OC)c4)ccc23)cc1	3.55µM*
Cc1ccc(Cl)cc1N1CCN(C(=O)CCc2nnc3n(C)c(=O)c4ccccc4n23)CC1	-18.6%
CN1C(=O)C2(CCN(C(=O)CCCS(N)(=O)=O)CC2)c2ccccc21	3.7%
O=C(Cn1c(=O)n(CC2CCC(C(=O)NCCc3ccccc3)CC2)c(=O)c2ccccc21)Nc1cccc(F)c1 (stereo not given)	-1.9%
O=C1CC(c2ccccc2)N(C(=O)CNC(=O)c2n[nH]c3ccccc23)CCCCCCN1 (stereo not given)	10µM*
COCCn1cnnc1C(C)NC(=O)c1cn(C2CCC(N)CC2)nn1 (stereo not given)	-9.7%
COc1cc(C(=O)Nc2nc3c(s2)Cc2c(Br)ccc(OC)c2-3)cc(OC)c1OC	3.16µM*
COc1cccc(NC(=O)c2cc3c(N4CCSCC4)nc(C)cn3n2)c1	i
O=C1NC2(CCN(CC3CCCCC3)CC2)COc2ccccc21	10µM*
CCC1CCCCN1CCCNC(=O)c1ccc2c(c1)N(Cc1ccc(Cl)cc1)C(=O)c1ccccc1S2(=O)=O (stereo not given)	3.98µM*
Cc1ncc2n1C(=O)N(C1CCN(C(=O)c3cccc(Cl)c3)CC1)C2	-6.8%
SMILES	Pf Dd2 growth
CN(Cc1ccccc1)C(=O)c1cccc2c1CCN2C(=O)Nc1ccccc1	6.31µM*
CCOC(=O)c1cnc2ccc(C)cc2c1Nc1ccc(N(CC)CC)cc1	4.47µM*
O=C(Cc1cccc(F)c1)N1CCN(c2cc(-c3cccs3)[nH]n2)CC1	-2.4%
COCCNC(=O)C[C@@H]1C[C@H]2O[C@H](CNC(C)C)[C@@H](O)[C@H]2O1	20.9%[44.1 µM]
COc1cccc(CC(=O)NC2CCN(C(=O)N3CC4CC(C3)[C@H]3CCCC(=O)N3C4)CC2)c1 (stereo not given in full)	29.8%
COc1ccc(CN2CCn3c(nnc3-c3ccc(Cl)cc3)C2)cc1	-23.0%
CSc1ccc(NC(=O)N2CCc3nc4cc(-c5ccccc5)[nH]n4c(=O)c3C2)cc1	i[5.79 µM]
CC(C)C[C@@H]1N[C@H](C(=O)N2CCN(C)CC2)Cc2cn(Cc3ccccn3)c3cccc1c23	i
CCN(CC)C(=O)C1CCN(S(=O)(=O)c2ccc3c(c2)CCCN3C(C)=O)CC1	-3.7%
COc1cc2c(cc1OC)C(COc1cc(C)cc(C)c1)N(C(=O)COc1ccccc1)CC2 (stereo not given)	5.01µM*
CCS(=O)(=O)NCC1(COCCOC)C[C@@H](O)[C@@H](O)C1 (stereo not given in full)	-18.1%[44.1 µM]
CCOC(=O)C1=CN(CC(=O)Nc2ccc(C(F)(F)F)cc2)S(=O)(=O)N=C1C	45.3%
Cc1ccc(S(=O)(=O)N2CCC(CCC(=O)O)CC2)cc1	-7.3%
CCn1nccc1C(=O)N1CC(c2nnc(C(C)C)o2)C2(CCOCC2)C1 (stereo not given)	1.1%
CC(C)Cc1cc(Cn2cc(-c3cncnc3)nn2)no1	5.6%
Cc1nc(-c2cccc(NC(=O)N[C@H](C)c3onc(C)c3C(=O)O)c2)no1	16.6%[44.1 µM]
CN1CCC(CNc2ncc(C(C)(C)C(=O)O)c(N3CCOCC3)n2)CC1	14.6%
Cc1ccc(CN(Cc2ccco2)C(=O)COc2ccc(Cl)cc2Cl)cc1	-23.1%
Cc1ccc(NC(=O)CSc2nc(C)c(Cc3ccccc3)c(=O)[nH]2)cc1C	-25.4%
COc1cccc2sc(N(Cc3cccnc3)C(=O)c3ccc(S(=O)(=O)N(C)C)cc3)nc12	-20.9%
COc1ccc(CNC(=O)c2ccc3c(c2)N(Cc2ccccc2)C(=O)c2ccccc2S3=O)cc1 (stereo not given)	43.9%
COc1cc2c(cc1OCC1CC1)NC(=O)C21CCN(c2nc(C)cnc2C)CC1	-15.1%[44.1 µM]
Cc1ccccc1-n1nc(C)c([C@H]2C=C[C@@H](OC(=O)N[C@H](C)c3ccccc3)C2)c1C	-8.1%[44.1 µM]
CCOC(=O)c1cc(-c2ccc(OC)cc2)n(CCC(=O)NCc2ccccc2OC)c1C	7.94µM*
Cc1ccc(N2C(=O)N(CC(=O)C(C)(C)C)c3ccccc3S2(=O)=O)cc1C	-11.3%
SMILES	Pf Dd2 growth
Cn1cnc(C(=O)N[C@@H]2CN(c3ncccn3)C[C@H]2CO)c1	11.8%
COc1ccc(-c2cc(N3CCC(NC(=O)c4ccc(C#N)cc4)C3)n[nH]2)cc1 (stereo not given)	-6.2%
O=C(NCCN1CCOCC1)c1cccc(C2CCNC2)c1 (stereo not given)	1.0%
CCCC1c2nccn2CCCN1C(=O)c1cocn1 (stereo not given)	7.1%
CCN1CCN(C(=O)c2ccc3nccn3c2)CC1	26.0%[44.1 µM]
CCCN1CCC2(CCN(C(=O)Nc3ccc(Cl)cc3)CC2)Oc2ccccc21	-13.8%
COc1ccc(-c2cc3nc4c(c(=O)n3[nH]2)CCN(C(=O)COc2ccccc2C)C4)cc1	-1.5%
O=C(O)CCC(=O)N1CC[C@H](c2nnc(-c3cccnc3)o2)C1	11.5%[44.1 µM]
O=C(c1ccc2c(c1)OCO2)N1CCCC2(CNc3ccccc3[S+](=O)([O-])N2)C1 (stereo not given)	-8.0%
Cc1nnc(N2CCC(C(=O)NC(C)C)CC2)c2nn(-c3ccccc3)c(C)c12	8.6%
CC(C)NC(=O)N1CCN(c2cccc(C=O)c2)C(=O)C1	43.8%[44.1 µM]
O=C1CC(c2ccccc2)N(C(=O)CNC(=O)c2c[nH]c3ccccc23)CCCCCN1 (stereo not given)	i
COc1ccc(-c2nc(C(C)C)nc3c2CN([S+](=O)([O-])c2cccs2)CC3)cc1	5.01µM*
Cc1noc(-c2nc(Cc3ccc(F)cc3)no2)n1	-19.8%
COc1cccc(N2CCN(C(=O)Cn3c(-c4cccs4)cc4ccccc43)CC2)c1	-16.2%
O=C(NC1CC1)c1ccc(Cn2c(SCc3ccc(F)cc3)nc3cccnc32)cc1	-2.3%
COc1ccc(-c2noc(-c3nc(-c4cc(OC)c(OC)c(OC)c4)no3)n2)cc1OC	33.3%
COCc1noc(CCNC(=O)c2cc(S(N)(=O)=O)ccc2F)n1	5.0%
O=C(C1CC1)N1CC[C@](O)(c2ccccc2)[C@H](N2CCCC2)C1	i[5.79 µM]
CC(C)CC(=O)N1CCc2nnc([C@@H]3C[C@@H](O)CN3C)n2CC1	5.5%
COc1ccc2nc3n(c2c1)[C@@H](CNS(=O)(=O)c1ccccc1)COC3	8.91µM*
